Results filed as inconclusive are left out. The source made the active and inactive calls. How the source made its calls: active means hit-call score of the fitted dose curve at least 0.9, where 1 is the maximum; inconclusive means response in the unintended direction; inactive means score below 0.9.
How the values were obtained:
[1] = target: mouse Estrogen Receptor alpha (Era), Esr1 (gene 13982) (UniProt P19785); assay: NVS_NR_mERa: NovaScreen (NVS) Nuclear Receptor Binding Assay for mouse Estrogen Receptor alpha (Era) (AID 2283378);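 further: hit means loss of bound radioligand signal relative to DMSO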
Procedure, shortened: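 Extracted mouse Era incubated with tritiated or iodinated radioligand plus test chemical, 18 h. Bound fraction separated on filters, counted by scintillation. DMSO = negative control/baseline; duplicate single-point at 25 uM, then concentration-response follow-up.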

[2] = TOX21_p53_BLA_p2_viability: Viability Assessment in the Tox21 HCT-116 p53 Agonism Beta-lactamase Assay, Phase 2 (AID 2283591);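 further: compound exposure lasted 16 h at 37 °C; actives lower the ATP signal meaning cytotoxicity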
Procedure, shortened: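 HCT-116 p53-bla cells (4000/well) rested 5 h at 37C, then received compounds in DMSO (217-fold dilution) for 16 h at 37C, 5% CO2. After the CCF4 read, CellTiter-Glo was added; ATP luminescence was read after 30 min at room temperature.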

[3] = target: Cellular tumor antigen p53 (Homo sapiens) (UniProt P04637); assay: TOX21_p53_BLA_p2_ratio: Tox21 HCT-116 p53 Agonism Beta-lactamase Assay, Ratio, Phase 2 (AID 2283592)
Procedure, shortened: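 Plated HCT116 p53-bla cells (4000/well) received compound after 5 h, then 16 h at 37C/5% CO2. CCF4-AM added, 2 h RT. Ratio of 460 to 530 nm emission taken as the p53 reporter signal.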

[4] = TOX21_p53_BLA_p3_viability: Viability Assessment in the Tox21 HCT-116 p53 Agonism Beta-lactamase Assay, Phase 3 (AID 2283593);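 further: cells exposed to compound for 16 h before reading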
Procedure, shortened: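 HCT-116 cells (4000/well) rested 5 h at 37C, then got DMSO compounds by pin tool (217-fold dilution) for 16 h at 37C, 5% CO2. After the bla read, CellTiter-Glo was added and luminescence read at 30 min, room temperature.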

[5] = target: Cellular tumor antigen p53 (Homo sapiens) (UniProt P04637); assay: TOX21_p53_BLA_p3_ratio: Tox21 HCT-116 p53 Agonism Beta-lactamase Assay, Ratio, Phase 3 (AID 2283596)
Procedure, shortened: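 Cells were seeded at 4000/well, rested 5 h at 37C, then dosed with DMSO compound solutions (217-fold dilution) for 16 h. CCF4-AM substrate was loaded for 2 h at room temperature, and the 460/530 nm emission ratio was fitted for gain of signal versus DMSO.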

[6] = TOX21_p53_BLA_p4_viability: Viability Assessment in the Tox21 HCT-116 p53 Agonism Beta-lactamase Assay, Phase 4 (AID 2283597);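 further: hits lower the luminescence signal meaning cytotoxicity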
Procedure, shortened: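 Readout: ATP luminescence (CellTiter-Glo), measured 30 min after reagent addition at RT. The reagent followed a 2 h CCF4-AM incubation, and the cells had been exposed to compound for 16 h at 37C.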

[7] = target: Cellular tumor antigen p53 (Homo sapiens) (UniProt P04637); assay: TOX21_p53_BLA_p5_ratio: Tox21 HCT-116 p53 Agonism Beta-lactamase Assay, Ratio, Phase 5 (AID 2283599)
Procedure, shortened: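 HCT-116 cells carrying a p53-inducible beta-lactamase reporter were seeded at 4000 cells/well and dosed after 5 h with compound in DMSO (217-fold dilution). After 16 h at 37C, CCF4-AM substrate was added for 2 h, and the 460/530 nm emission ratio was scored as gain-of-signal versus DMSO.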

[8] = TOX21_p53_BLA_p5_viability: Viability Assessment in the Tox21 HCT-116 p53 Agonism Beta-lactamase Assay, Phase 5 (AID 2283600)
Procedure, shortened: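 Workflow: seed 4000 cells per well, wait 5 h, add compounds (DMSO, 217-fold dilution), incubate 16 h, load CCF4-AM 2 h, add CellTiter-Glo, read luminescence after 30 min.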

[9] = target: Cellular tumor antigen p53 (Homo sapiens) (UniProt P04637); assay: TOX21_p53_BLA_p4_ratio: Tox21 HCT-116 p53 Agonism Beta-lactamase Assay, Ratio, Phase 4 (AID 2283601)
Procedure, shortened: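 HCT116 cells carrying an inducible beta-lactamase reporter were plated at 4000 cells/well, rested 5 h, then exposed to compounds in DMSO (217-fold dilution) for 16 h at 37C. CCF4-AM substrate was loaded 2 h at room temperature; 460/530 nm emission ratio scored gain-of-signal versus DMSO.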

Chain of Cellular tumor antigen p53 (Homo sapiens) (P04637 whole entry, looked up): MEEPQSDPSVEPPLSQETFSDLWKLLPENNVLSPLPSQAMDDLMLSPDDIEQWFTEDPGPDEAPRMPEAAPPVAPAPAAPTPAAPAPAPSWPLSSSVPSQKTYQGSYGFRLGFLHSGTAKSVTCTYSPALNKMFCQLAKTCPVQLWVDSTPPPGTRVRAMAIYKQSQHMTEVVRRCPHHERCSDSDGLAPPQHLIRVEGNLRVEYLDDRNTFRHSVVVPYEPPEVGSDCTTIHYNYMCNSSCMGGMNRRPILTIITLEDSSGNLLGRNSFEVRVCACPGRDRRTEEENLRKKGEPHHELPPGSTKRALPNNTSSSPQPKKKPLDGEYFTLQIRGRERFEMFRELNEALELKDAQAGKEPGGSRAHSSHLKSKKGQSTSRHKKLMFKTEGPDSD
Chain of mouse Estrogen Receptor alpha (Era), Esr1 (gene 13982) (P19785 whole entry, looked up): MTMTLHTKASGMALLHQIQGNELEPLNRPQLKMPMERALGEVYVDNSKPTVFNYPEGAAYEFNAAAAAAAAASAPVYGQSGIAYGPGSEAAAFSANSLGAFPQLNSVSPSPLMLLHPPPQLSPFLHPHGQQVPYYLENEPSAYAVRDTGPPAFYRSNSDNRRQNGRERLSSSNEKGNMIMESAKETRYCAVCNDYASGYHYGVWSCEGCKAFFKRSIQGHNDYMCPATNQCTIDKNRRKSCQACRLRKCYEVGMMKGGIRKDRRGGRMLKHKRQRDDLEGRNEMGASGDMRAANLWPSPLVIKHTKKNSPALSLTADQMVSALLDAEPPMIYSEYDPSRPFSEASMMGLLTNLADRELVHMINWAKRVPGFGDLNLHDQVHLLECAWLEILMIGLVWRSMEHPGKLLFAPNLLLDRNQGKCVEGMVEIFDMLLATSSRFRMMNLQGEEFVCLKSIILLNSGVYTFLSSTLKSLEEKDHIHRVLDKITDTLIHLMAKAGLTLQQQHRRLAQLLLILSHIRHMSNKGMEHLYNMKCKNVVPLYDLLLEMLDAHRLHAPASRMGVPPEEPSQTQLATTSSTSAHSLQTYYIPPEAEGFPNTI

Compound: N#CC(C#N)=NNc1cccc(Cl)c1
- outcome [1]: inactive
- AC50 [2]: 20.8 µM (active)
- AC50 [3]: 2.66 µM (active)
- outcome [4]: inactive
- AC50 [5]: 1.24 µM (active)
- AC50 [6]: 6.28 µM (active)
- AC50 [7]: 26.7 µM (active)
- AC50 [8]: 46.1 µM (active)
- AC50 [9]: 13.8 µM (active)

Compound: C#C[C@]1(OC(=O)CCCCCC)CC[C@H]2[C@@H]3CCC4=CC(=O)CC[C@@H]4[C@H]3CC[C@@]21C
- AC50 [2]: 8.02 µM (active)
- outcome [3]: inactive
- AC50 [4]: 23 µM (active)
- outcome [5]: inactive
- outcome [6]: inactive
- outcome [7]: inactive
- outcome [8]: inactive

Compound: [H+].[H+].[Hg+2].[O-]B([O-])[O-].[c-]1ccccc1
- AC50 [2]: 7.89 µM (active)
- AC50 [3]: 1.73 µM (active)
- AC50 [4]: 0.975 µM (active)
- AC50 [5]: 1.17 µM (active)
- AC50 [6]: 8.43 µM (active)
- AC50 [7]: 5.39 µM (active)
- AC50 [8]: 4.94 µM (active)
- AC50 [9]: 18.3 µM (active)

Compound: C[C@@H]1CC[C@H]2[C@@H](C)C(=O)O[C@@H]3O[C@@]4(C)CC[C@@H]1[C@]32OO4
- outcome [2]: inactive
- outcome [3]: inactive
- outcome [4]: inactive
- outcome [5]: inactive
- outcome [6]: inactive
- outcome [7]: inactive
- outcome [8]: inactive
- outcome [9]: inactive

Compound: N#CCBr
- outcome [2]: inactive
- outcome [3]: inactive
- outcome [4]: inactive

Compound: CC[C@H](N)c1ccccc1
- outcome [2]: inactive
- outcome [3]: inactive
- outcome [4]: inactive
- outcome [5]: inactive
- outcome [6]: inactive
- outcome [7]: inactive

Compound: C=CC(=O)OCCN(C)C
- outcome [2]: inactive
- outcome [3]: inactive
- outcome [4]: inactive
- outcome [5]: inactive
- outcome [6]: inactive
- outcome [7]: inactive
- outcome [8]: inactive

Compound: N=C(N)[Se]
- outcome [2]: inactive
- outcome [3]: inactive
- outcome [4]: inactive
- outcome [5]: inactive
- outcome [6]: inactive
- outcome [7]: inactive
- outcome [8]: inactive
- outcome [9]: inactive

Compound: C#CCN1CC(=O)N(COC(=O)C2C(C=C(C)C)C2(C)C)C1=O (stereo unspecified)
- outcome [2]: inactive
- outcome [3]: inactive
- outcome [4]: inactive
- outcome [5]: inactive

Compound: Nc1c(Br)cc([N+](=O)[O-])cc1[N+](=O)[O-]
- outcome [2]: inactive
- outcome [3]: inactive
- outcome [4]: inactive
- outcome [5]: inactive

Compound: Oc1ccc(Cl)c(Cl)c1
- outcome [2]: inactive
- outcome [3]: inactive
- outcome [4]: inactive
- outcome [5]: inactive
- outcome [6]: inactive
- outcome [7]: inactive
- outcome [8]: inactive
- outcome [9]: inactive

Compound: Oc1c(Br)c(Br)c(Br)c(Br)c1Br
- outcome [2]: inactive
- AC50 [3]: 1.56 µM (active)
- outcome [4]: inactive
- AC50 [5]: 0.886 µM (active)
- outcome [6]: inactive
- outcome [7]: inactive
- outcome [8]: inactive
- outcome [9]: inactive

Compound: O=C(N/N=C/c1ccc([N+](=O)[O-])o1)c1cc([N+](=O)[O-])cc([N+](=O)[O-])c1O
- outcome [2]: inactive
- outcome [3]: inactive
- outcome [4]: inactive
- outcome [5]: inactive
- AC50 [6]: 23 µM (active)
- outcome [7]: inactive
- outcome [8]: inactive
- outcome [9]: inactive

Compound: CCCCCCC[CH2][Sn]([Cl])([Cl])[CH2]CCCCCCC
- AC50 [2]: 66.6 µM (active)
- AC50 [3]: 67 µM (active)
- AC50 [4]: 57.1 µM (active)
- AC50 [5]: 21.2 µM (active)
- AC50 [6]: 36.5 µM (active)
- outcome [7]: inactive
- outcome [8]: inactive
- outcome [9]: inactive
